Laboratory results reported in PubChem BioAssay (NCI).
Compounds without any hit were thinned out: in the full panel of roughly 79,000, 15% have a hit. Activity calls are given as the source filed them. Rule as the data show it: active = growth inhibition above about 70%; inactive = the rest.

Experiments:
[1] = NCI Yeast Anticancer Drug Screen. Data for the rad52 strain (AID 147);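 also: 0% = growth of vehicle-treated control cultures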; details: S. cerevisiae rad52 mutant growth inhibition, hits give high values
In short: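 Genetically altered yeast (DNA damage repair defect) treated with compound; inhibition calculated relative to vehicle.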

[2] = NCI Yeast Anticancer Drug Screen. Data for the wt1 strain (AID 149);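 also: 0% = growth of vehicle-treated wt1 cultures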; details: S. cerevisiae wt1 strain (SPY 50644) growth inhibition, hits give high values
In short: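 wt1 yeast, compound-treated; % growth inhibition vs vehicle control.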

[3] = NCI Yeast Anticancer Drug Screen. Data for the rad50EPP+ strain (AID 151);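 also: 0% = growth of vehicle-treated control cultures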; details: S. cerevisiae rad50 mutant strain, hits give high values
In short: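 Strain rad50EPP+; compound exposure; % growth inhibition vs vehicle.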

[4] = NCI Yeast Anticancer Drug Screen. Data for the mgt1 strain (AID 153); details: S. cerevisiae mgt1 mutant growth inhibition, hits give high values
In short: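 Read-out: yeast growth inhibition vs vehicle control. Strain mgt1, drawn from a panel altered in DNA damage repair or cell cycle control.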

[5] = NCI Yeast Anticancer Drug Screen. Data for the rad50 strain (AID 155);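 also: 0% = growth of vehicle-only cultures of the same strain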; details: S. cerevisiae rad50 strain growth inhibition, hits give high values
In short: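 Genetically altered yeast (DNA repair pathway); compound treatment; growth inhibition vs vehicle ctrl.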

[6] = NCI Yeast Anticancer Drug Screen. Data for the mec2-1 strain (AID 157); details: S. cerevisiae mec2-1 strain, hits give high values
In short: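 Cells of the genetically defined mec2-1 yeast strain are incubated with test compound. Inhibition of growth is calculated against vehicle-treated controls.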

[7] = NCI Yeast Anticancer Drug Screen. Data for the rad14 strain (AID 159);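 also: 0% = growth of vehicle-treated control cultures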; details: S. cerevisiae rad14 strain growth inhibition, hits give high values
In short: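 Test compounds were applied to a repair-deficient yeast strain. Its growth was then compared with that of cultures given vehicle alone, and inhibition was expressed relative to those controls.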

[8] = NCI Yeast Anticancer Drug Screen. Data for the sgs1 mgt1 strain (AID 161);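 also: 0% = growth of cultures given vehicle only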; details: S. cerevisiae sgs1 mgt1 strain, hits give high values
In short: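 Inhibition of yeast growth, normalised to vehicle-treated controls, is reported for a strain bearing genetic alterations in DNA damage repair.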

[9] = NCI Yeast Anticancer Drug Screen. Data for the CLN2oe strain (AID 163);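 also: 0% = growth of vehicle-only control cultures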; details: S. cerevisiae CLN2oe strain, hits give high values
In short: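 Strain altered in cell-cycle control, incubated with compound; growth compared to solvent-treated controls.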

[10] = NCI Yeast Anticancer Drug Screen. Data for the cln2 rad14 strain (AID 165);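 also: 0% = growth equal to vehicle treated cultures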; details: S. cerevisiae cln2 rad14 strain, hits give high values
In short: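 The screen exposed genetically defined yeast (cln2 rad14) to test compounds and scored growth inhibition relative to vehicle-treated controls.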

[11] = NCI Yeast Anticancer Drug Screen. Data for the bub3 strain (AID 167); details: S. cerevisiae bub3 mutant strain, hits give high values
In short: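 Yeast carrying a defined mutation is treated with each compound, and growth is compared with that of vehicle-exposed cells to give inhibition.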

[12] = NCI Yeast Anticancer Drug Screen. Data for the wt2 strain (AID 169);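 also: 0% = growth of vehicle-treated yeast cultures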; details: S. cerevisiae wt2 strain growth inhibition, hits give high values
In short: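 Steps: yeast strain treated with compound; growth recorded; inhibition calculated relative to cultures given vehicle alone.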

[13] = NCI Yeast Anticancer Drug Screen. Data for the mlh1 strain (AID 171);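 also: 0% = growth of vehicle-treated control cultures of the same strain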; details: S. cerevisiae mlh1 strain growth inhibition, hits give high values
In short: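 Yeast screen: mutant strain plus compound, growth scored against vehicle control wells.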

[14] = NCI Yeast Anticancer Drug Screen. Data for the sgs1 strain (AID 173);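 also: 0% = growth of vehicle-only control cultures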; details: S. cerevisiae sgs1 mutant, hits give high values
In short: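 Inhibition of yeast growth served as the measure. The mutant strain was treated with each compound, and growth was normalised to cultures receiving vehicle alone.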

[15] = NCI Yeast Anticancer Drug Screen. Data for the mlh1 rad18 strain (AID 175); details: S. cerevisiae mlh1 rad18 strain growth inhibition, hits give high values
In short: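 Compound-treated yeast growth, normalised to vehicle controls. Strain bears defined DNA repair mutations.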

[16] = NCI Yeast Anticancer Drug Screen. Data for the rad18 strain (AID 177); details: S. cerevisiae rad18 mutant growth inhibition, hits give high values
In short: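 Inhibition values reflect reduced yeast growth compared with vehicle-treated controls, using a strain engineered with a DNA damage repair defect.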

[17] = at 5.0 µM (retest, dose inferred, filed as 0.5)
[18] = at 50.0 µM (retest, dose inferred, filed as 5.0)

Measured: growth inhibition

COc1cc(C(=O)C=O)cc(OC)c1OC
inactive: [1]; at 1.2 µM 1% | [1]; at 3.7 µM 3% | [1]; at 11.0 µM 1% | [1]; at 33.0 µM 0% | [2]; at 1.2 µM -3% | [2]; at 3.7 µM -4% | [2]; at 11.0 µM -7% | [2]; at 33.0 µM -5% | [2]; at 100.0 µM 61% | [3]; at 1.2 µM 1% | [3]; at 3.7 µM 5% | [3]; at 11.0 µM 6% | [3]; at 33.0 µM 16% | [3]; at 100.0 µM 58% | [4]; at 1.2 µM 1% | [4]; at 3.7 µM -3% | [4]; at 11.0 µM -4% | [4]; at 33.0 µM 14% | [5]; at 1.2 µM 0% | [5]; at 3.7 µM -5% | [5]; [17] -156% | [5]; at 11.0 µM 9% | [5]; at 33.0 µM 19% | [5]; [18] 44% | [5]; at 50.0 µM 44.3% | [6]; at 1.2 µM 1% | [6]; at 3.7 µM -1% | [6]; [17] -53% | [6]; at 11.0 µM 6% | [6]; at 33.0 µM -4% | [6]; [18] 3% | [6]; at 50.0 µM 57% | [7]; at 1.2 µM -3% | [7]; at 3.7 µM -7% | [7]; at 11.0 µM -5% | [7]; at 33.0 µM 9% | [8]; [17] -67% | [8]; [18] 60% | [9]; at 1.2 µM 0% | [9]; at 3.7 µM -5% | [9]; at 11.0 µM -7% | [9]; at 33.0 µM 6% | [10]; [17] -65% | [10]; [18] 8% | [10]; at 50.0 µM 37.5% | [11]; at 1.2 µM -6% | [11]; at 3.7 µM -6% | [11]; [17] -66% | [11]; at 11.0 µM -8% | [11]; at 33.0 µM -8% | [11]; [18] 33% | [11]; at 50.0 µM 31.9% | [12]; at 1.2 µM 2% | [12]; at 3.7 µM 1% | [12]; at 11.0 µM 0% | [12]; at 33.0 µM 0% | [13]; at 1.2 µM 9% | [13]; at 3.7 µM -3% | [13]; at 11.0 µM -6% | [13]; at 33.0 µM -8% | [14]; at 1.2 µM 1% | [14]; at 3.7 µM 4% | [14]; at 11.0 µM 3% | [14]; at 33.0 µM 31% | [15]; [17] -129% | [15]; [18] 52% | [15]; at 50.0 µM 67.4% | [16]; at 1.2 µM 0% | [16]; at 3.7 µM -2% | [16]; at 11.0 µM -2% | [16]; at 33.0 µM 5%
active: [1]; at 100.0 µM 86% | [4]; at 100.0 µM 94% | [5]; at 100.0 µM 91% | [6]; at 100.0 µM 90% | [7]; at 100.0 µM 95% | [8]; at 50.0 µM 73% | [9]; at 100.0 µM 85% | [11]; at 100.0 µM 87% | [12]; at 100.0 µM 88% | [13]; at 100.0 µM 88% | [14]; at 100.0 µM 97% | [16]; at 100.0 µM 91%

CC(C)[Si]1(C(C)C)OCC2OC(n3cnc4c(N)ncnc43)C(N)C2O[Si](C(C)C)(C(C)C)O1 (stereo unspecified)
inactive: [1]; at 1.2 µM 3% | [1]; at 3.7 µM 9% | [1]; at 11.0 µM 32% | [2]; at 1.2 µM 5% | [2]; at 3.7 µM 11% | [2]; at 11.0 µM 34% | [3]; at 1.2 µM 10% | [3]; at 3.7 µM 20% | [3]; at 11.0 µM 15% | [3]; at 33.0 µM 24% | [4]; at 1.2 µM 19% | [4]; at 3.7 µM 16% | [4]; at 11.0 µM 20% | [5]; at 1.2 µM 7% | [5]; at 3.7 µM 10% | [5]; [17] 38% | [5]; at 11.0 µM 41% | [6]; at 1.2 µM 19% | [6]; at 3.7 µM -5% | [6]; [17] 14% | [6]; at 11.0 µM 14% | [7]; at 1.2 µM -1% | [7]; at 3.7 µM 1% | [7]; at 11.0 µM 13% | [8]; [17] 7% | [9]; at 1.2 µM 14% | [9]; at 3.7 µM 2% | [9]; at 11.0 µM 5% | [10]; [17] 18% | [11]; at 1.2 µM -3% | [11]; at 3.7 µM -10% | [11]; [17] -26% | [11]; at 11.0 µM 9% | [12]; at 1.2 µM -50% | [12]; at 3.7 µM -34% | [13]; at 1.2 µM 3% | [13]; at 3.7 µM 14% | [13]; at 11.0 µM 32% | [14]; at 1.2 µM 6% | [14]; at 3.7 µM 5% | [14]; at 11.0 µM 19% | [15]; [17] 47% | [16]; at 1.2 µM -8% | [16]; at 3.7 µM 2% | [16]; at 11.0 µM 22%
active: [1]; at 33.0 µM 98% | [1]; at 100.0 µM 98% | [2]; at 33.0 µM 98% | [2]; at 100.0 µM 98% | [3]; at 100.0 µM 89% | [4]; at 33.0 µM 98% | [4]; at 100.0 µM 98% | [5]; at 33.0 µM 98% | [5]; [18] 98% | [5]; at 50.0 µM 89.8% | [5]; at 100.0 µM 98% | [6]; at 33.0 µM 98% | [6]; [18] 99% | [6]; at 50.0 µM 90.4% | [6]; at 100.0 µM 98% | [7]; at 33.0 µM 98% | [7]; at 100.0 µM 98% | [8]; [18] 99% | [8]; at 50.0 µM 88.8% | [9]; at 33.0 µM 97% | [9]; at 100.0 µM 98% | [10]; [18] 99% | [10]; at 50.0 µM 89.3% | [11]; at 33.0 µM 97% | [11]; [18] 99% | [11]; at 50.0 µM 86.5% | [11]; at 100.0 µM 98% | [12]; at 11.0 µM 93% | [12]; at 33.0 µM 98% | [12]; at 100.0 µM 97% | [13]; at 33.0 µM 97% | [13]; at 100.0 µM 98% | [14]; at 33.0 µM 97% | [14]; at 100.0 µM 98% | [15]; [18] 99% | [15]; at 50.0 µM 87.4% | [16]; at 33.0 µM 97% | [16]; at 100.0 µM 97%
